Reference: PubChem BioAssay
Calls of active or inactive are those of the source.

Experiments:
Albumin (Bos taurus) = Albumin (Bos taurus) (UniProt P02769); assay: compounds binding labelled BSA control protein – biochemical, small-molecule microarray, Alexa647 label, 635/667 nm fluorescence, artefact control for SMM control protein annotation, profiling panel (AID 1118); details: BSA-A647 binding, fluorescence 635 nm, higher = more signal;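 also: score merges 667 nm emission intensity and signal-to-noise per printed compound spot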
Chain of Albumin (Bos taurus) (P02769 whole entry, looked up): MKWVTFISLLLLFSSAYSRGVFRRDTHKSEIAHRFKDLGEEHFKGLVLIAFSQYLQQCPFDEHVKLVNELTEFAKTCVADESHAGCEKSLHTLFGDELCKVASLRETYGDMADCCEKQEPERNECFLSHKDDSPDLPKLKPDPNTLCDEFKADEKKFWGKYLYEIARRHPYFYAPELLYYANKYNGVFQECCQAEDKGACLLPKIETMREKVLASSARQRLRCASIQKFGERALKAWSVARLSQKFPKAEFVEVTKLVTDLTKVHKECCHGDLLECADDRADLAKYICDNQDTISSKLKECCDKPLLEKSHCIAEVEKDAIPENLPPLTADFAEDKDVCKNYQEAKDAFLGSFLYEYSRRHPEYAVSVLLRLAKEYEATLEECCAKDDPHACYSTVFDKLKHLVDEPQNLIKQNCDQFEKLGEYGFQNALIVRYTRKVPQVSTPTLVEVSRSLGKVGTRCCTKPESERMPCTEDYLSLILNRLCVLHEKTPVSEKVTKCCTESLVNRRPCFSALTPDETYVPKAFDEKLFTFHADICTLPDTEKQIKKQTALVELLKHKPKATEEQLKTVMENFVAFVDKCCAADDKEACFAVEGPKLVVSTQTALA

[1] = probe aXIP binding to arrayed compounds – biochemical, NeuroSMM set, 635/667 nm fluorescence, primary screen (AID 1119); details: small-molecule microarray, higher = more signal, called active from +8 up or from −8 down;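 also: probe is the protein aXip251-270 applied at 1 µg/mL to compound-printed slides; binding of probe to printed compounds measured as 667 nm fluorescence plus signal to noise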
[2] = probe aNOTCH3 binding on compound microarray – biochemical, small-molecule microarray, 635/667 nm fluorescence, primary screen (AID 1120); details: higher = more signal;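 also: probe is a biotin-tagged antibody raised against NOTCH3 rather than NOTCH3 protein; score merges spot fluorescence near 667 nm with spot signal to noise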
[3] = probe aNOTCH2 binding on compound microarray – biochemical, small-molecule microarray, 635/667 nm fluorescence, primary screen (AID 1121); details: higher = more signal;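 also: score merges feature fluorescence read at 667 nm with its signal to noise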
[4] = biological target: Carbonic anhydrase 2 (Homo sapiens) (UniProt P00918); assay: compounds binding carbonic anhydrase 2 – biochemical, small-molecule microarray, Alexa647-labelled CAII, profiling panel (AID 1122); details: CAII-A647 binding fluorescence, higher = more signal
[5] = COS7 lysate on small-molecule microarray, probe aHis, 635 nm (AID 1123); details: COS7 cell lysate, fluorescence, higher = more signal;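 also: z-score combines 667nm fluorescence intensity with signal-to-noise per printed compound spot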
[6] = probe aLAP1 signal on lysate-treated microarray – cell lysate, small-molecule microarray, COS7 lysate, primary screen (AID 1124); details: probe aLAP1, fluorescence, higher = more signal;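 also: lysate comes from COS7 cells expressing LAP1 and is applied at 0.3 µg/mL; score merges spot fluorescence near 667 nm with signal-to-noise over triplicate slides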
Sam68 (KHDRBS1) = assay: compounds binding KHDRBS1 protein – biochemical, small-molecule microarray, 635 nm fluorescence, primary screen (AID 1125); details: higher = more signal;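 also: score merges 667 nm channel intensity with signal to noise over triplicate slides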
[7] = system: Chordin-like protein 2 (CHRDL2); assay: compounds binding chordin-like 2 – biochemical, small-molecule microarray, 635 nm fluorescence, primary screen (AID 1126); details: fluorescence 635 nm, higher = more signal;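 also: printed compound slides probed with Chrdl2 protein at 4 µg/mL for 1 h at 4 C; score merges 667 nm emission intensity with signal to noise over three replicate slides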
[8] = biological target: Concanavalin-A (Canavalia ensiformis) (UniProt P02866); assay: compounds binding concanavalin A lectin – biochemical, small-molecule microarray, Alexa647 label, 635 nm, artefact control for SMM control protein annotation, primary screen (AID 1127); details: ConA-A647 binding fluorescence, higher = more signal;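 also: z combines 667 nm emission intensity with signal-to-noise across three replicate slides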
Chain of Concanavalin-A (Canavalia ensiformis) (P02866 whole entry, looked up): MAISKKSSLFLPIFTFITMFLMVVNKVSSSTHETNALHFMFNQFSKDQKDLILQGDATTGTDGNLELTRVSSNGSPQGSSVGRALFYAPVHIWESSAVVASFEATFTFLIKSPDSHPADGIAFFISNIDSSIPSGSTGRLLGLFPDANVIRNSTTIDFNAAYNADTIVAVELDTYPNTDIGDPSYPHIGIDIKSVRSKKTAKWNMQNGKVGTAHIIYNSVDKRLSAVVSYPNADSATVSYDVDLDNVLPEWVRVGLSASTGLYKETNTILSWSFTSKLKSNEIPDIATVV

[9] = compounds binding Alexa647 anti-His antibody – biochemical, small-molecule microarray, 635 nm fluorescence, artefact control for SMM control protein annotation, primary screen (AID 1128); details: higher = more signal;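 also: score merges feature fluorescence with signal-to-noise for each printed compound spot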
[10] = system: Human papillomavirus type 1a E7 protein (residues 1-88); assay: HPV1a E7 small-molecule binders, primary screen, biochemical, small-molecule microarray, residues 1-88, 635 nm (AID 1129); details: small-molecule microarray binding, fluorescence 635 nm; higher = more signal
[11] = biological target: Focal adhesion kinase 1 (Homo sapiens) (UniProt Q05397); assay: PTK2 protein binding on printed compound slides – biochemical, small-molecule microarray, 635/667 nm fluorescence, BSA, DTT, primary screen (AID 1130); details: 635 nm fluorescence, higher = more signal;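 also: composite of spot emission at 667 nm and signal to noise over triplicate slides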
Chain of Focal adhesion kinase 1 (Homo sapiens) (Q05397 whole entry, looked up): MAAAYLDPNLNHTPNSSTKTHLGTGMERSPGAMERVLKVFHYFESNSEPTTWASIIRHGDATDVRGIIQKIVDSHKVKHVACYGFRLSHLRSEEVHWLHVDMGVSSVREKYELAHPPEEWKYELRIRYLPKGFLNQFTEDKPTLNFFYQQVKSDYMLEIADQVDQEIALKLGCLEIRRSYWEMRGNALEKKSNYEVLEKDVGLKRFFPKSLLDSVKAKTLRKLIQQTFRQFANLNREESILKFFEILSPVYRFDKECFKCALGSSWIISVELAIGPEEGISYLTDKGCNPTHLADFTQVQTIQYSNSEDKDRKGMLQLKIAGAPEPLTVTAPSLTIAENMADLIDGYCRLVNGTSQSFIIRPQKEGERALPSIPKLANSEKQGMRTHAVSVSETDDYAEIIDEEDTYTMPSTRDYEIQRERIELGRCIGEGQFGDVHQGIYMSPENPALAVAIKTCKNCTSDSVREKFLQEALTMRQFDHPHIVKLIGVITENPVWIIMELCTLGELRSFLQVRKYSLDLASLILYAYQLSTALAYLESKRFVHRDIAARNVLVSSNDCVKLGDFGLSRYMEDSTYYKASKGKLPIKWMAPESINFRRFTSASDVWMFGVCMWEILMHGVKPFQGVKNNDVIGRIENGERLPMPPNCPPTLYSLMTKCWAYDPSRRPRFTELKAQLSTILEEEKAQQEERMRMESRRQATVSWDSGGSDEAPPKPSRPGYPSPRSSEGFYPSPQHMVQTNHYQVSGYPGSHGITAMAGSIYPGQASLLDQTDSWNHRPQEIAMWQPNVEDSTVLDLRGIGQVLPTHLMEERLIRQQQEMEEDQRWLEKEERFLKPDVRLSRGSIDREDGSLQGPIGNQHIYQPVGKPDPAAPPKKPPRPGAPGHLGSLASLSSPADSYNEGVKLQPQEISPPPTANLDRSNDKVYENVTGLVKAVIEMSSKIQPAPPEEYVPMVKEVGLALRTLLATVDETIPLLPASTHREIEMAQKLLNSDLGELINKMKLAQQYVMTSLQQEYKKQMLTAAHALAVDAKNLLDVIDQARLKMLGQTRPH

[12] = system: Fibrinogen (Alexa647-labelled); assay: Alexa647-fibrinogen binding to printed small molecules – biochemical, small-molecule microarray, 635/667 nm fluorescence, artefact control for SMM control-protein annotation, profiling panel (AID 1131); details: fibrinogen-A647 binding fluorescence, higher = more signal;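 also: z-score merges 667 nm fluorescence with per-spot signal-to-noise over triplicate slides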
[13] = biological target: Follistatin (Homo sapiens) (UniProt P19883); assay: FST protein binding to printed compounds – biochemical, small-molecule microarray, 635/667 nm fluorescence, primary screen (AID 1132); details: 635 nm fluorescence, higher = more signal
Chain of Follistatin (Homo sapiens) (P19883 whole entry, looked up): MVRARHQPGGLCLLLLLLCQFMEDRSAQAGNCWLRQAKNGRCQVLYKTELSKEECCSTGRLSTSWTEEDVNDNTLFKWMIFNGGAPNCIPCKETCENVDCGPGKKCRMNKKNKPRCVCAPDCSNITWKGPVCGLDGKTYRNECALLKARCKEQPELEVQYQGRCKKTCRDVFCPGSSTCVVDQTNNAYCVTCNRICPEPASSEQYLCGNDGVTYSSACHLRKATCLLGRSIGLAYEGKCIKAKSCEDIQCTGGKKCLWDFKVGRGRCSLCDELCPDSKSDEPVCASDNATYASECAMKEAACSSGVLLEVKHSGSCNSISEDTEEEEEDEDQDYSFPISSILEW

[14] = biological target: Fibroblast growth factor 2 (Homo sapiens) (UniProt P09038); assay: basic fibroblast growth factor binding to printed compounds – biochemical, small-molecule microarray, 635/667 nm fluorescence, primary screen (AID 1133); details: FGF2, fluorescence 635/667, higher = more signal
Chain of Fibroblast growth factor 2 (Homo sapiens) (P09038 whole entry, looked up): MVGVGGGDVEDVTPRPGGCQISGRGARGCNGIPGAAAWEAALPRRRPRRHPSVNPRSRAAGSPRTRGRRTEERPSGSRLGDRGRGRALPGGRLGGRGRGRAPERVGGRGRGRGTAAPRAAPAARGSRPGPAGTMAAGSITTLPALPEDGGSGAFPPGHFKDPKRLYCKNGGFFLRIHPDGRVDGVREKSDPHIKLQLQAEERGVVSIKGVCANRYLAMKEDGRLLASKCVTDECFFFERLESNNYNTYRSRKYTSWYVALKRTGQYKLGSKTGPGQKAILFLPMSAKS

[15] = JC-1 mitochondrial potential readout, lung cancer cells – cell-based, A549, JC-1 fluorescence, basal, 24 h, 100 nL, profiling panel (AID 1138); details: higher = more signal;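 also: A549 lung adenocarcinoma cells under basal conditions with no added stimulus; test concentration not given here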
Lefty1 = Lefty1 protein binding to printed compounds – biochemical, small-molecule microarray, 635/667 nm fluorescence, primary screen (AID 1139); details: fluorescence 635/667, higher = more signal
[16] = system: wheat germ agglutinin (Triticum aestivum), Alexa647-labelled; assay: Alexa647-WGA lectin binding to printed small molecules – biochemical, small-molecule microarray, 635/667 nm fluorescence, artefact control for SMM control-protein annotation, profiling panel (AID 1140); details: WGA-A647 binding, 635 nm fluorescence, higher = more signal;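 also: score merges 667 nm feature emission with signal to noise over triplicate slides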
[17] = biological target: Luciferin 4-monooxygenase (Photinus pyralis) (UniProt P08659); assay: inhibition of purified Photinus pyralis luciferase – biochemical, luminescence, purified enzyme, 2006 set, primary screen (AID 1141); details: purified firefly luciferase, SteadyGlo luminescence, 30 min; higher = more signal, called active from +8 up or from −8 down;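 also: cell-free assay with purified firefly luciferase at 100 ng per well in PBS; test concentration not given here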
Chain of Luciferin 4-monooxygenase (Photinus pyralis) (P08659 whole entry, looked up): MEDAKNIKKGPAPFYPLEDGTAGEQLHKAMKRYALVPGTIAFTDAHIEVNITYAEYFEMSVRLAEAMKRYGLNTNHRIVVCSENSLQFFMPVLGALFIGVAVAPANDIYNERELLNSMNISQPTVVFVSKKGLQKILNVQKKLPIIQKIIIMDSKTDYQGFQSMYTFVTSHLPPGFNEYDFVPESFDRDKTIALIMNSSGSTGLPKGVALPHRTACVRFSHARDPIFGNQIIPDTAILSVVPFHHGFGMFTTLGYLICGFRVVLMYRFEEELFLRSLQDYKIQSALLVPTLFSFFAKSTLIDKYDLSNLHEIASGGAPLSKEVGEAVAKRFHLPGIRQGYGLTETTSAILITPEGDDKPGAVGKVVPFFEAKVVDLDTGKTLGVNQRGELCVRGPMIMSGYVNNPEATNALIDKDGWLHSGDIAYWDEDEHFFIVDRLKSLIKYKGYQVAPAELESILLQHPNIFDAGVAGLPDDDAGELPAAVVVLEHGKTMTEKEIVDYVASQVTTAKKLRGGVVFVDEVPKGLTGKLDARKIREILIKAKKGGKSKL

| Compound | composite z-score (Albumin (Bos taurus)) | composite Z-score [1] | composite z-score [2] | composite z-score [3] | composite z-score [4] | composite z-score [5] | composite z-score [6] | composite z-score (Sam68 (KHDRBS1)) | composite z-score [7] | composite z-score [8] | composite z-score [9] | composite z-score [10] | composite z-score [11] | composite z-score [12] | composite z-score [13] | composite z-score [14] | z-score [15] | composite z-score (Lefty1) | composite z-score [16] | z-score [17] |
| --- | --- | --- | --- | --- | --- | --- | --- | --- | --- | --- | --- | --- | --- | --- | --- | --- | --- | --- | --- | --- |
| CC(C)OC(=O)C=C1C[C@@H](c2cccc(Cl)c2)O[C@@H](c2cccc(Cl)c2)O1 | 0.466 | 0.806 (inactive) | -0.137 | 0.0234 | 0.299 | 1.68 | 0.484 | -0.296 | -0.579 | 0.99 | 1.72 | 0.824 | 0.526 | -0.105 | -0.545 | -0.122 | -0.143 | -1.1 | 0.751 | 0.924 (inactive) |
| CS(=O)(=O)CCOC(=O)C1=CC(CCCO)=CC(C2CC2)N(Cc2cc3c(cc2Br)OCO3)C=C1C(=O)OCCS(C)(=O)=O (stereo not given) | 0.741 | -0.289 (inactive) | -0.0573 | -0.0322 | 0.774 | 0.88 | 0.495 | 0.531 | 0.45 | 0.544 | 1.97 | 0.419 | -0.0438 | 1.01 | 1.18 | 0.198 | 1.29 | 0.477 | 1.15 | -0.395 (inactive) |
| CCCCC(O)C1C=CC2C(=O)N(C)C(=O)C2N1N1CCCCC1 (stereo not given) | 0.843 | 0.257 (inactive) | 0.291 | 0.0675 | 0.821 | 2.45 | 0.536 | 0.952 | 0.372 | 0.0635 | 1.69 | 0.678 | 0.367 | 1.03 | 0.971 | -0.331 | -0.0954 | 0.412 | 1.19 | 0.452 (inactive) |
| CCOC(=O)C1=C[C@@H](C(C)C)N(S(=O)(=O)c2ccc(C)cc2)[C@H]1c1ccccc1F | 0.81 | 0.594 (inactive) | 0.0576 | -0.0877 | 0.62 | 1.66 | -0.144 | 1.31 | -0.333 | 1.17 | 0.654 | 1.2 | -0.0031 | 1.02 | 0.96 | 0.307 | 2.33 | 0.187 | 0.927 | 1.82 (inactive) |
| O=C1O[C@@H](c2ccccc2)[C@@H](c2ccccc2)N2[C@@H](c3ccc(OCCO)cc3)[C@]3(C(=O)Nc4ccc(C#CCCO)cc43)[C@@H](C(=O)NC[C@H](O)c3ccccc3)[C@H]12 | -0.517 | 1.23 (inactive) | 0.138 | -0.143 | 0.165 | 1.66 | 0.822 | 1.26 | 0.891 | 1.07 | 0.797 | 1.17 | 0.947 | 0.668 | 1.34 | 1.01 | 0.225 | 0.958 | 0.356 | -1.15 (inactive) |
| O=C1O[C@H](c2ccccc2)[C@H](c2ccccc2)N2[C@H]1[C@@H](C(=O)NC[C@H](O)c1ccccc1)[C@]1(C(=O)Nc3ccccc31)[C@H]2c1ccc(O)cc1 | 0.626 | -0.35 (inactive) | -0.0328 | -0.0629 | 0.66 | 1.19 | 0.463 | 0.959 | 1.23 | 1.01 | 0.885 | 0.973 | 0.223 | 0.141 | 1.22 | 1.71 | -0.236 | 0.947 | 0.39 | 0.363 (inactive) |
| CC(C)(C)OC(=O)CC[C@]1(C(=O)NCCN2CCOCC2)COC(c2ccc(OCCCO)cc2)=N1 | 0.735 | 0.347 (inactive) | 0.199 | -0.0995 | 0.719 | 2.48 | 0.737 | 1.28 | -0.634 | 0.919 | 1.34 | 1.19 | 0.436 | 0.46 | 1.32 | 1.78 | -0.13 | 0.78 | 0.253 | 0.965 (inactive) |
| C=CC[C@]1(C(N)=O)COC(c2ccc(OCCCO)cc2)=N1 | 0.102 | 0.0767 (inactive) | 0.0831 | -0.104 | 0.903 | 0.148 | -0.136 | -0.133 | 0.0919 | 0.817 | 1.07 | 0.017 | 0.2 | 0.561 | 0.786 | 1.31 | 0.359 | 0.863 | 0.493 | 0.322 (inactive) |
| O=C(NC1CC1)[C@@H]1c2ccccc2C(=O)N(Cc2cc(F)cc(C(F)(F)F)c2)[C@H]1c1ccc(CO)cc1 | 0.416 | -0.0461 (inactive) | -0.182 | -0.112 | 0.237 | 0.668 | 0.747 | 0.521 | -0.791 | 0.0427 | 1.23 | -0.454 | 0.315 | -0.399 | 0.542 | -0.258 | 0.739 | -0.396 | 0.569 | -0.124 (inactive) |
| CCCC=C(CCC)[C@@H](NS(=O)(=O)c1ccc(Cl)cc1)c1ccc(C(=O)OC)cc1 | 0.196 | -0.243 (inactive) | -0.0111 | 0.0703 | 0.805 | 0.314 | -0.159 | 0.674 | -0.0433 | 0.627 | 0.817 | 0.843 | 0.0301 | 0.539 | -0.843 | -0.174 | 0.418 | 0.181 | 0.309 | 2.84 (inactive) |
| C=CC[C@@]1(C(=O)N2CCCCC2)N=C(c2ccc(OCCCO)cc2)O[C@@H]1c1ccccc1CN=[N+]=[N-] | 0.866 | -0.166 (inactive) | 0.244 | -0.0505 | 0.671 | 3.13 | 1.06 | 1.29 | -0.602 | 1.04 | 2.75 | 1.27 | 0.398 | 1.02 | 1.37 | 0.288 | -0.0114 | 0.484 | 0.768 | -1.37 (inactive) |
